Laboratory results from PubChem BioAssay (EPA / NIEHS).
Activity calls are given as the source filed them. The calls were made as follows: active = hit-call score of the fitted dose curve at least 0.9, where 1 is the maximum; inactive = score below 0.9.

Key:
Conditions in all cases: mRNA level, 48 h; actives raise or lower the signal
[1] = read-out: Tumor necrosis factor receptor superfamily member 6 (Homo sapiens) (UniProt P25445); test: LTEA_HepaRG_FAS: Life Technologies and Expression Analysis (LTEA) Assay for Fas cell surface death receptor (FAS) using HepaRG (AID 2283447)
Procedure, shortened: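 Differentiated human HepaRG cells, pre-cultured 48 h, were exposed in duplicate for 48 h to 8-point half-log concentrations (top 100 uM, 0.5% DMSO) in serum-free induction medium; FAS mRNA measured by qRT-PCR, normalized to ACTB/GAPDH/POLR2A, bidirectional fit versus DMSO.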

[2] = read-out: Fatty acid synthase (Homo sapiens) (UniProt P49327); test: LTEA_HepaRG_FASN: Life Technologies and Expression Analysis (LTEA) Assay for Fatty Acid Synthase (FASN) using HepaRG (AID 2283448)
Procedure, shortened: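 In human HepaRG cultures, 48 h chemical exposure (up to 100 uM, 0.5% DMSO) preceded TaqMan qRT-PCR of FASN.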

[3] = read-out: Cyclin D2 (CCND2), CCND2 (gene 894); test: LTEA_HepaRG_CCND2: Life Technologies and Expression Analysis (LTEA) Assay for Cyclin D2 (CCND2) using HepaRG (AID 2283449);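 also: CCND2 transcript measured by TaqMan qRT-PCR and normalised to three housekeeping genes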
Procedure, shortened: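 In this HepaRG study, an eight-point concentration series (max 100 uM, 0.5% DMSO) is applied for 48 h. CCND2 mRNA change is derived by qRT-PCR normalised to ACTB, GAPDH and POLR2A.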

[4] = read-out: Cyclin Dependent Kinase Inhibitor 1A (CDKN1A), CDKN1A (gene 1026); test: LTEA_HepaRG_CDKN1A: Life Technologies and Expression Analysis (LTEA) Assay for Cyclin Dependent Kinase Inhibitor 1A (CDKN1A) using HepaRG (AID 2283450)
Procedure, shortened: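 Differentiated HepaRG cells in serum-free induction medium, exposed 48 h in duplicate to eight half-log concentrations up to 100 uM in 0.5% DMSO. mRNA measured by TaqMan qRT-PCR, normalized to ACTB, GAPDH, POLR2A; bidirectional fit versus DMSO.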

[5] = read-out: Cyclin D1 (CCND1), CCND1 (gene 595); test: LTEA_HepaRG_CCND1: Life Technologies and Expression Analysis (LTEA) Assay for Cyclin D1 (CCND1) using HepaRG (AID 2283451);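 as to AC50: TaqMan qRT-PCR transcript level normalised to ACTB GAPDH and POLR2A housekeeping genes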
Procedure, shortened: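 Differentiated HepaRG cells exposed 48 h in serum-free induction medium to eight half-log concentrations from 100 uM top, 0.5% DMSO, duplicates. CCND1 mRNA measured by Fluidigm TaqMan qRT-PCR, normalised to ACTB, GAPDH, POLR2A; bidirectional fit.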

[6] = read-out: catalase (CAT), CAT (gene 847); test: LTEA_HepaRG_CAT: Life Technologies and Expression Analysis (LTEA) Assay for catalase (CAT) using HepaRG (AID 2283452);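 as to AC50: TaqMan qRT-PCR signal normalized to ACTB GAPDH and POLR2A housekeeping genes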
Procedure, shortened: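 Differentiated HepaRG cells in serum-free induction medium were dosed 48 h in duplicate, eight half-log concentrations from 100 uM in 0.5% DMSO. Transcript measured by TaqMan qRT-PCR, normalised to ACTB/GAPDH/POLR2A, fitted bidirectionally against DMSO.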

[7] = read-out: flavin-containing dimethylaniline monooxygenases 3 (FMO3), FMO3 (gene 2328); test: LTEA_HepaRG_FMO3: Life Technologies and Expression Analysis (LTEA) Assay for flavin-containing dimethylaniline monooxygenases 3 (FMO3) using HepaRG (AID 2283453);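 as to AC50: FMO3 transcript by TaqMan qRT-PCR normalized to ACTB GAPDH and POLR2A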
Procedure, shortened: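 Eight-point concentration-response in serum-free HepaRG cultures (top 100 uM, 0.5% DMSO, 48 h). Read-out: FMO3 mRNA level normalized to three endogenous control genes, fitted bidirectionally versus vehicle.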

[8] = read-out: Cytochrome P450 (CYP1A1), CYP1A1 (gene 1543); test: LTEA_HepaRG_CYP1A1: Life Technologies and Expression Analysis (LTEA) Assay for Cytochrome P450 (CYP1A1) using HepaRG (AID 2283454)
Procedure, shortened: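 Differentiated human HepaRG cells, after 48 h plating, exposed in duplicate for 48 h in serum-free induction medium to 8 half-log concentrations up to 100 uM in 0.5% DMSO. CYP1A1 mRNA by qRT-PCR, normalized to ACTB/GAPDH/POLR2A; bidirectional fit versus DMSO.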

[9] = read-out: CFLAR gene, CFLAR (gene 8837); test: LTEA_HepaRG_CFLAR: Life Technologies and Expression Analysis (LTEA) Assay for CFLAR gene using HepaRG (AID 2283455)
Procedure, shortened: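 Gain- or loss-of-signal changes in CFLAR transcript were fitted bidirectionally relative to 0.5% DMSO. Cells (HepaRG, duplicate wells) were dosed for 48 h across eight half-log concentrations topping at 100 uM; quantitation by TaqMan qRT-PCR.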

[10] = read-out: Forkhead box O1 (FOXO1), FOXO1 (gene 2308); test: LTEA_HepaRG_FOXO1: Life Technologies and Expression Analysis (LTEA) Assay for Forkhead box O1 (FOXO1) using HepaRG (AID 2283456)
Procedure, shortened: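 Using one lot of HepaRG hepatic cells kept in 0.5% DMSO, the team applied test chemicals in duplicate, half-log dilutions from 100 uM, for 48 h. Expression, normalised to ACTB/GAPDH/POLR2A, was compared with vehicle in either direction.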

[11] = read-out: growth arrest and DNA damage 45 (GADD45A), GADD45A (gene 1647); test: LTEA_HepaRG_GADD45A: Life Technologies and Expression Analysis (LTEA) Assay for growth arrest and DNA damage 45 (GADD45A) using HepaRG (AID 2283458)
Procedure, shortened: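 Eight-point concentration-response in HepaRG cells: 48 h chemical exposure, 0.5% DMSO vehicle, top dose 100 uM. Normalized qRT-PCR mRNA readout with bidirectional fitting relative to DMSO.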

[12] = read-out: Forkhead box O3 (FOXO3), FOXO3 (gene 2309); test: LTEA_HepaRG_FOXO3: Life Technologies and Expression Analysis (LTEA) Assay for Forkhead box O3 (FOXO3) using HepaRG (AID 2283459)
Procedure, shortened: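 Gene-expression endpoint: FOXO3 transcript level by qRT-PCR in HepaRG cultures treated 48 h with chemicals up to 100 uM (half-log, 0.5% DMSO vehicle).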

[13] = read-out: ABC Transporter (ABCB1), ABCB1 (gene 5243); test: LTEA_HepaRG_ABCB1: Life Technologies and Expression Analysis (LTEA) Assay for ABC Transporter (ABCB1) using HepaRG (AID 2283460)
Procedure, shortened: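 Human liver HepaRG line treated 48 h with up to 100 uM compound (eight half-log points, 0.5% DMSO); ABCB1 mRNA change fitted bidirectionally against DMSO controls.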

[14] = read-out: growth arrest and DNA damage 45 (GADD45B), GADD45B (gene 4616); test: LTEA_HepaRG_GADD45B: Life Technologies and Expression Analysis (LTEA) Assay for growth arrest and DNA damage 45 (GADD45B) using HepaRG (AID 2283461)
Procedure, shortened: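 Differentiated human HepaRG cells in serum-free induction medium exposed 48 h in duplicate to eight concentrations, top 100 uM, half-log steps, 0.5% DMSO. GADD45B mRNA by TaqMan qRT-PCR, normalized to ACTB, GAPDH, POLR2A; bidirectional fit versus DMSO.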

[15] = read-out: ABC Transporter (ABCC3), ABCC3 (gene 8714); test: LTEA_HepaRG_ABCC3: Life Technologies and Expression Analysis (LTEA) Assay for ABC Transporter (ABCC3) using HepaRG (AID 2283462)
Procedure, shortened: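 Differentiated human HepaRG cells exposed 48 h in serum-free induction medium, 0.5% DMSO vehicle, 8-point half-log series to 100 uM in duplicate. ABCC3 mRNA by qRT-PCR, normalised to ACTB, GAPDH, POLR2A; bidirectional fit vs DMSO.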

Measured: AC50

Chain of Fatty acid synthase (Homo sapiens) (P49327 whole entry, looked up): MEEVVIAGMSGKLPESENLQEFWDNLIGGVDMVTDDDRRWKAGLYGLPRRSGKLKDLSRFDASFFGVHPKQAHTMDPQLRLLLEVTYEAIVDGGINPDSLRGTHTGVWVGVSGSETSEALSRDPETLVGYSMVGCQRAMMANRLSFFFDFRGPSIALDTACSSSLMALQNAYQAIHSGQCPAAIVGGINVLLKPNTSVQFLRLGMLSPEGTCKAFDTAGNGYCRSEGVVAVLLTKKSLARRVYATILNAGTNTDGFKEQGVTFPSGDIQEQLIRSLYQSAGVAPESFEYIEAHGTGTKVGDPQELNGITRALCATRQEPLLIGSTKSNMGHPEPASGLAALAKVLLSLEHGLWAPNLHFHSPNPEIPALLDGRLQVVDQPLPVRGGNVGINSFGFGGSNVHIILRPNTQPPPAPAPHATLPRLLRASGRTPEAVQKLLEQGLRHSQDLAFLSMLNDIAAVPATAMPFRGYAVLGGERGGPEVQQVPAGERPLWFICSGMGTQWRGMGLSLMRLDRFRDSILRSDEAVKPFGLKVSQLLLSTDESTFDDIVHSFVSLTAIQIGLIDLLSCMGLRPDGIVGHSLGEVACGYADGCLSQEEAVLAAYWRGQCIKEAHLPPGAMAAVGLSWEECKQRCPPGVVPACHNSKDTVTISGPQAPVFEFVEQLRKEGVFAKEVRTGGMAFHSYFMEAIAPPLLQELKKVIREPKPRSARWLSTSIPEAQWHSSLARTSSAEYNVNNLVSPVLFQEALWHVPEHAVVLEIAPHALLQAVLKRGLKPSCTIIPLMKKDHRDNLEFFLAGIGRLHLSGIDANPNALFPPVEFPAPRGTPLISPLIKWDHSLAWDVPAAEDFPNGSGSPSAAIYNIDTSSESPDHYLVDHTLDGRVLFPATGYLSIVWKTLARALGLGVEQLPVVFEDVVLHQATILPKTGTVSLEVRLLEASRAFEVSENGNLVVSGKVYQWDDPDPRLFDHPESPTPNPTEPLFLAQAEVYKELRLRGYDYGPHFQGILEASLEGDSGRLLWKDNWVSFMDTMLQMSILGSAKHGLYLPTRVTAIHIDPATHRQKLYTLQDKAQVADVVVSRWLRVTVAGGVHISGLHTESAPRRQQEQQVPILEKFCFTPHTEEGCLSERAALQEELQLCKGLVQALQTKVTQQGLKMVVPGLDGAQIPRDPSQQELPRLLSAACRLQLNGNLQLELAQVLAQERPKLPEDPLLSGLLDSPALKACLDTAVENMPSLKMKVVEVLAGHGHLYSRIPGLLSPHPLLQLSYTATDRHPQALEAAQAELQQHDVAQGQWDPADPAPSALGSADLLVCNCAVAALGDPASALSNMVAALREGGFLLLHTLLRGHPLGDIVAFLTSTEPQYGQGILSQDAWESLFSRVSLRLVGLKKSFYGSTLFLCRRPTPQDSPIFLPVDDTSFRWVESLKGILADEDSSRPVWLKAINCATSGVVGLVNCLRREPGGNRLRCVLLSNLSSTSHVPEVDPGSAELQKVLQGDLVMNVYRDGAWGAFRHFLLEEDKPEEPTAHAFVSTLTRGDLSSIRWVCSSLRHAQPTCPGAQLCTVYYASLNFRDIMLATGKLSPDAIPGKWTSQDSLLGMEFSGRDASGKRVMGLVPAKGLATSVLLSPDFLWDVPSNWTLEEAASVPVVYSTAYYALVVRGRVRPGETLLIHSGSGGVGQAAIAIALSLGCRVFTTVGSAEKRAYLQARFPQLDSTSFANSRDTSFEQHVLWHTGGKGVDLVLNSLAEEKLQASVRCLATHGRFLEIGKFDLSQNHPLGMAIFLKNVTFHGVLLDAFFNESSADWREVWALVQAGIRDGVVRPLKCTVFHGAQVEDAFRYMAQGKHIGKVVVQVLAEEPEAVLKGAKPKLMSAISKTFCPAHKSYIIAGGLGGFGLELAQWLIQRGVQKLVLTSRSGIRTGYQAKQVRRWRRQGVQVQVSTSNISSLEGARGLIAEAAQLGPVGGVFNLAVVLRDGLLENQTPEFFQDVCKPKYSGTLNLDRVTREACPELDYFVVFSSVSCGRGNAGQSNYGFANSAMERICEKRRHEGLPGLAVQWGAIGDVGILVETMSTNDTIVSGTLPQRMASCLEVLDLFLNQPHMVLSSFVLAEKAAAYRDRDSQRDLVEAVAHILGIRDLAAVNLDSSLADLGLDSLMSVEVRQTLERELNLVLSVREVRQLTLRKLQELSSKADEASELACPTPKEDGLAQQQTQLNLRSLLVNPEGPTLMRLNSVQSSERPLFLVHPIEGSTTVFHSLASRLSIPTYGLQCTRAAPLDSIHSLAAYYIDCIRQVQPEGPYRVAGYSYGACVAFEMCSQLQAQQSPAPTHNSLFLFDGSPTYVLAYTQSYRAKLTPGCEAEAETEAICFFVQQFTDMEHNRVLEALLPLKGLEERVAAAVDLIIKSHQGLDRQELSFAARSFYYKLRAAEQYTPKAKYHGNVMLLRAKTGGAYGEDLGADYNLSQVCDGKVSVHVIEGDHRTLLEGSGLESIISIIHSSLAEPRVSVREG

CCN1CCC2(CC1)COc1cc3c(cc12)N(C(=O)c1ccc(-c2ccc(-c4nnc(C)o4)cc2C)cc1)CC3
inactive: [1]
active: [2] 29.9 µM | [3] 46.8 µM | [4] 84.6 µM | [5] 30.8 µM | [6] 21.1 µM | [7] 13.8 µM | [8] 9.34 µM | [9] 29.2 µM | [10] 27.7 µM | [11] 75.3 µM | [12] 17.4 µM | [13] 17.4 µM | [14] 12.5 µM | [15] 71.6 µM

ClC1(Cl)C2(Cl)C3(Cl)C4(Cl)C(Cl)(Cl)C5(Cl)C3(Cl)C1(Cl)C5(Cl)C24Cl (centres undefined)
inactive: [1] | [3] | [4] | [5] | [6] | [7] | [9] | [10] | [11] | [12] | [13] | [14] | [15]
active: [2] 3.24 µM | [8] 23.3 µM

CC(C)(c1ccccc1)c1ccc(O)c(C(C)(C)c2ccccc2)c1
active: [6] 60.7 µM | [7] 78.2 µM | [8] 35.8 µM | [13] 22.1 µM
inactive: [1] | [3] | [4] | [5] | [9] | [10] | [11] | [12] | [14] | [15]

Cc1ccccc1N
inactive: [1] | [2] | [3] | [4] | [5] | [6] | [7] | [8] | [9] | [10] | [11] | [12] | [13] | [14] | [15]

CC(C)(OO)c1ccccc1
active: [8] 65.7 µM
inactive: [1] | [2] | [3] | [4] | [5] | [6] | [7] | [9] | [10] | [11] | [12] | [13] | [14] | [15]

CC(C)(C)c1cc(O)ccc1O
inactive: [1] | [2] | [3] | [4] | [5] | [6] | [7] | [8] | [9] | [10] | [11] | [12] | [13] | [14]

CCCCCCCCc1ccc(O)cc1
active: [5] 0.346 µM
inactive: [2] | [4] | [6] | [7] | [8] | [9] | [10] | [11] | [12] | [13] | [14] | [15]

ClCC(Cl)CCl
inactive: [1] | [2] | [3] | [4] | [5] | [6] | [7] | [8] | [9] | [10] | [11] | [12] | [13] | [14] | [15]

O=[N+]([O-])c1ccc(O)c([N+](=O)[O-])c1
inactive: [1] | [3] | [10]
active: [2] 13.1 µM | [4] 12.4 µM | [5] 12.6 µM | [6] 13.2 µM | [7] 15.3 µM | [8] 71.5 µM | [9] 13.2 µM | [11] 11.5 µM | [12] 28.8 µM | [13] 13.6 µM | [14] 50 µM | [15] 12.4 µM

O=c1[nH]c(=O)[nH]c(=O)[nH]1
inactive: [1] | [2] | [3] | [4] | [5] | [6] | [7] | [8] | [9] | [10] | [11] | [12] | [13] | [14] | [15]

O=C1C2(Cl)C3(Cl)C4(Cl)C(Cl)(Cl)C5(Cl)C3(Cl)C1(Cl)C5(Cl)C24Cl (centres undefined)
inactive: [1] | [8] | [9] | [11]
active: [2] 93.5 µM | [3] 91.9 µM | [4] 93 µM | [5] 92.9 µM | [6] 93.5 µM | [7] 22.6 µM | [10] 93.5 µM | [12] 93.2 µM | [13] 91.8 µM | [14] 93 µM | [15] 92.7 µM

C=CC(=O)OCCCCCC(C)C
inactive: [1] | [2] | [3] | [4] | [5] | [6] | [7] | [9] | [10] | [11] | [12] | [13] | [14] | [15]
active: [8] 50 µM

Cn1sc(Cl)cc1=O
inactive: [1] | [2] | [3] | [4] | [5] | [6] | [7] | [8] | [9] | [10] | [11] | [12] | [13] | [14] | [15]

CC(=O)[O][Hg][c]1ccccc1
active: [2] 2.25 µM | [4] 0.174 µM | [5] 3.75 µM | [6] 13.3 µM | [7] 16.9 µM | [9] 16.8 µM | [10] 12.9 µM | [11] 16.3 µM | [12] 14.5 µM | [13] 24.1 µM | [15] 13 µM
inactive: [8] | [14]

Oc1cccc2cccnc12
inactive: [1] | [2] | [3] | [4] | [5] | [6] | [7] | [8] | [9] | [10] | [11] | [12] | [13] | [14] | [15]

CCC(=O)C(CC(C)N(C)C)(c1ccccc1)c1ccccc1 (centres undefined)
active: [7] 46.7 µM | [8] 55.3 µM | [15] 36.2 µM
inactive: [1] | [2] | [3] | [4] | [5] | [6] | [9] | [10] | [11] | [12] | [13] | [14]

O=C(O)C(F)(F)C(F)(F)C(F)(F)C(F)(F)C(F)(F)C(F)(F)F
inactive: [1] | [2] | [3] | [4] | [5] | [6] | [7] | [8] | [9] | [10] | [11] | [12] | [14] | [15]
active: [13] 0.101 µM

O=C(O)C(F)(F)C(F)(F)C(F)(F)C(F)(F)C(F)(F)C(F)(F)C(F)(F)C(F)(F)C(F)(F)C(F)(F)F
active: [7] 69.1 µM | [12] 47.8 µM
inactive: [1] | [2] | [3] | [4] | [5] | [6] | [8] | [9] | [10] | [11] | [13] | [14] | [15]
